Assay outcomes from PubChem BioAssay.
SNCA expr inhib: Primary qHTS assay for inhibitors of alpha-synuclein gene (SNCA) expression | HEK-293 SNCA-luciferase knock-in, luminescence, 24 h | Potency, µM (highest dose often 57.2 µM), without a hit: at the top dose activity change, negative = inhibition, most hits filed as inhibitors | 0.17% of 140,000 active | AID 1671194, 2021;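 also: potency is read from the fitted curve at half-maximal effect; plate controls were DMSO cells for no effect and cell-free wells for full effect; nearly all actives have a fitted effect of over 45% in size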
IP6K1 inh: Primary qHTS assay for small molecule inhibitors of Inositol hexaphosphate kinase 1 (IP6K1). AID 1645851, 2021. Inositol hexakisphosphate kinase 1 (Homo sapiens), Q92551. activity change, % (series mostly up to about 58 µM). 0.81% of 140,000 active. IP6K1 kinase, ADP-Glo luminescence, 2 h; stronger effect = lower value; in the data active = activity change below about -25%; also: % is scaled to controls: 0 for no effect and ±100 for the full control effect
Target sequence (Q92551 whole entry, looked up): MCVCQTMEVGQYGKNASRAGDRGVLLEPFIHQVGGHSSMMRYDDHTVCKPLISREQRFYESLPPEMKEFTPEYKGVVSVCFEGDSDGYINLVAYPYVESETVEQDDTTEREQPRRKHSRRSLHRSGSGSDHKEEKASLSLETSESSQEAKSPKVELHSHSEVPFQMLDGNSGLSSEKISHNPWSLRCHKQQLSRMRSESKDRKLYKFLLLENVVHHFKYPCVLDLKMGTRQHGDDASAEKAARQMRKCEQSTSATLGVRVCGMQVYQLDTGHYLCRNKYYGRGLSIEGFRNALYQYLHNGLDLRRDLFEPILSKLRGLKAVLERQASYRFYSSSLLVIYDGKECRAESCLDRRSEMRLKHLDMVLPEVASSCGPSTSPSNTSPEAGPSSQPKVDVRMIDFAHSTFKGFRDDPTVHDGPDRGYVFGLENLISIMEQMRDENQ
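ADP-Glo luminescence measures ADP made by human IP6K1 during a 2 h RT reaction with ATP/IP6 (mix at 1.3 mM/130 uM); top library doses 57.5 and 19.1 uM final.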
KDM5B inh: Primary screen for KDM5B Histone Demethylases FDH-coupled qHTS | Potency, µM (series often up to 57.7 µM), most hits filed as inhibitors | Lysine-specific demethylase 5B (Homo sapiens), Q9UGL1 | 2.6% of 220,000 active | AID 1347165, 2019 | KDM5B demethylase, FDH-coupled NADH fluorescence (FDH is formaldehyde dehydrogenase); also: potency is read from the fitted curve at half-maximal effect; 0% is about no effect; nearly all actives have a fitted effect of over 70% in size
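KDM5BΔAP (200 nM final) in 50 mM HEPES pH 7.5, 0.01% Tween-20 was preincubated 10 min at RT with compound over a concentration range. Substrate mix (H3K4me3 12.5 µM, α-KG 25 µM, Fe²⁺, ascorbate, NAD⁺, FDH) was added, and NADH fluorescence change over 30 min gave dose-response curves.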
HEK293 viab: GF-AFC viability counterscreen for inhibitors of alpha-synuclein gene (SNCA) expression | HEK-293-SNCA-luc viability, GF-AFC fluorescence, 24 h | Potency, µM (titrated, usually from 57.1 µM), inactives show at the highest dose activity change, negative = cytotoxicity, usual class: cytotoxic | 0.12% of 150,000 active | AID 1671193, 2021;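 also: potency is read from the fitted curve at half-maximal effect; 0% = DMSO-treated cells and -100% = medium-only wells without cells; nearly all actives have a fitted effect of over 30% in size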
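Cytotoxicity counterscreen: after 24 h compound treatment of genome-edited SNCA-luciferase HEK-293 cells, live-cell protease substrate GF-AFC read by fluorescence after 30 min; activity scaled between DMSO (0%) and medium-only (-100%), curves Hill-fitted.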
Numbers without * were called inactive; i = inactive; ? = inconclusive; . = no result given; [ ] = dose if it differs, or a comment. In the library only some 2.8% were active in any assay of this set; here they are far more common. Unless noted, calls follow the shape of the dose curve; as a rule, active = well fitted curve in the direction sought with a large enough effect; inconclusive = small, poorly fitted or top-dose-only effect, or another doubt; inactive = no such curve, though single readings can be large; an effect the other way counts as inactive or inconclusive.

SMILES | SNCA expr inhib | IP6K1 inh | KDM5B inh | HEK293 viab
O=C1NCCCCCCN(Cc2cccc(F)c2)[C@H]2C[C@H](C(=O)N3CCc4ccccc4C3)C[C@@H]12 | ? | -2.2 | ? | -24.5%
O=C1c2cc(N3CCOCC3)nc(-c3ccc(F)cc3)c2CN1Cc1ccccc1 | -9.6%[87.6 µM] | 7.5 | 35.5µM* | 0.3%[87.6 µM]
COc1cccc(NC(=O)NC[C@@H]2C=C(C)[C@H](CC(=O)N3CCN(c4ccccn4)CC3)C[C@H]2C(C)C)c1 | ? | 4.8 | 31.6µM* | ?
O=C1NCC2(CCCN(C(=O)c3cnc4c(O)cccn4c3=O)C2)O1 (configuration not stated) | -13.8% | -6.7 | 31.6µM* | 19.8%
O=C(NCC1CCN(c2cc(-c3ccccc3)[nH]n2)CC1)c1ccc[nH]c1=O | 3.2% | 8.4 | 31.6µM* | -6.0%
O=C(N[C@@H]1C[C@H](Cn2cc(CN3CCS(=O)(=O)CC3)nn2)[C@@H](O)[C@H]1O)c1cncnc1 | -12.8% | 8.0 | 14.1µM* | -1.6%
O=C(N[C@H]1CCN2C(=O)c3cc(/C=C/c4ccccc4)ccc3NC(=O)[C@H]12)C1CCCC1 | 3.1%[87.6 µM] | -7.3 | 31.6µM* | -27.7%[87.6 µM]
CCCCNC(=O)c1cc2n(n1)CC(c1ccc3c(c1)OCO3)OC2 (configuration not stated) | -5.8% | 25.2 | i | -3.9%
CC(=O)N(C1CC1)C1CCOC2(CCN(C(=O)COc3ccc(C)cc3)CC2)C1 (configuration not stated) | 6.7% | -1.2 | i | -0.5%
CC(C)c1noc(-c2cn(C3CCCN(C(=O)c4cccc5[nH]ccc45)C3)nn2)n1 (configuration not stated) | 49.5% | 0.0 | 17.8µM* | -14.8%
O=C(NC1CCN(C(=O)c2cc(C3CC3)nc3ccccc23)CC1)C1CC1 | . | . | i | .
O=C(O)CCC(=O)N[C@H]1CCN2C(=O)c3cc(-c4cccs4)ccc3NC(=O)[C@H]12 | -10.0%[87.6 µM] | 7.6 | 35.5µM* | 0.8%[87.6 µM]
COC(=O)[C@@H]1Cc2c([nH]c3ccccc23)[C@H]2C[C@@H](NCc3cccnc3)C[C@@H](c3ccc(F)c(F)c3)N21 | -18.1% | -0.5 | 25.1µM* | -15.7%
O=C(Nc1cccc(S(=O)(=O)N2CCCC2)c1)c1nn(-c2ccccc2)c(=O)c2ccccc12 | . | . | i | .
O=C(O)C[C@@H]1CCN(C(=O)c2ccco2)C[C@@H]1CC1=NCCc2ccccc21 | 12.9%[87.6 µM] | 11.4 | ? | -3.6%[87.6 µM]
COc1cccc(-c2ccnc3nc(CC(C)C)nn23)c1 | 9.1% | -3.2 | 25.1µM* | 1.4%
Oc1[nH]c2ccccc2c1N=Nc1ccccc1 | . | . | i | .
O=C(NCc1ccc(F)cc1F)c1cc2n(n1)CC(c1ccc3c(c1)OCO3)OC2 (configuration not stated) | 6.9% | 5.3 | 28.2µM* | -8.9%
COc1cc(F)ccc1-c1nc(N2CCOCC2)cc2c1CN(CC1CC1)C2=O | -3.8%[87.6 µM] | 12.7 | 35.5µM* | 1.6%[87.6 µM]
COCCCn1c(C)cnc1C1CCN(C(=O)NC2CCCCC2)C1 (configuration not stated) | 14.4% | -0.3 | i | 1.8%
Cc1ccc2c(C(=O)N(C)C)cnn2c1 | 4.8%[87.6 µM] | -0.4 | 31.6µM* | 0.2%[87.6 µM]
N[C@@H](Cc1cc(I)c(Oc2cc(I)c(O)c(I)c2)c(I)c1)C(=O)O | 0.3% | -25.0 | . | -16.7%
CN(C)C[C@@H]1CN(c2ncccn2)C[C@H]1NC(=O)c1ccncc1 | 5.4% | 21.4 | 25.1µM* | 1.0%
O=C1NCC2(CCCN(C(=O)c3cn[nH]c3-n3cnnn3)C2)O1 (configuration not stated) | -10.4% | 31.7 | i | 1.3%
Cc1ccc(CN2CCCCCCNC(=O)[C@@H]3C[C@@H](C(=O)N4CCN(c5ccccn5)CC4)C[C@@H]32)o1 | 3.9% | -5.3 | 20µM* | -11.4%
SMILES | SNCA expr inhib | IP6K1 inh | KDM5B inh | HEK293 viab
Cc1ccc(C(=O)NCc2nnc3c(-c4nc(C5CC5)no4)cccn23)cc1C | -11.6% | 5.7 | 10µM* | 1.3%
CC1=C[C@@H](CNC(=O)c2cnccn2)[C@H](C(C)C)C[C@H]1Cc1nc2ccc(C)cc2[nH]1 | -29.7%[87.6 µM] | -0.1 | i | 39.8µM*
CCCNC(=O)N1CC[C@@H](CC(=O)O)[C@@H](CC2=NCCc3cc(OC)ccc32)C1 | -14.5%[87.6 µM] | 17.8 | ? | 3.3%[87.6 µM]
Cn1c2c(c(=O)n(C)c1=O)C(c1ccc(O)cc1)C1=C(CC(C)(C)CC1=O)N2 (configuration not stated) | . | . | i | .
Cn1nc(-c2nncn2CC2CC2)c2c1CCN(C(=O)C1CC1)C2 | 0.7% | -2.8 | i | 3.3%
CCn1cnc2c1c(=O)n(CC(=O)NC(C)c1ccco1)c(=O)n2Cc1ccccc1 (configuration not stated) | . | . | i | .
CN(c1ccccc1)c1ccc2nnc(-c3cc(C(=O)Nc4ccccn4)ccn3)n2n1 | -8.3%[87.6 µM] | -13.2 | 11.2µM* | -19.0%[87.6 µM]
CC(C)C(=O)N1CCCC1Cc1noc(-c2ccccc2)n1 (configuration not stated) | -15.3% | 15.3 | . | 4.6%
Cc1cc2c(-c3cccc(S(C)(=O)=O)c3)nc(-c3c(C)noc3C)cc2[nH]1 | 79.1%[87.6 µM] | -18.4 | 35.5µM* | -24.6%[87.6 µM]
Fc1cc(F)cc(CNc2ncncc2-c2nc(-c3ccccc3)no2)c1 | -10.5% | 2.2 | ? | 8.3%
O=S(=O)(c1ccccc1)c1nnn2c1nc(N1CCCCC1)c1ccccc12 | 8.3% | -4.1 | ? | 4.4%
Cc1nc2ccc(Cl)cc2cc1C(=O)N1CCN(C(C)C)CC1 | . | . | i | .
COc1cccc(CC(=O)NCC2Cn3cccc3CN2Cc2ccccc2)c1 (configuration not stated) | 106.3% | -13.6 | . | 2.5%
O=C(NCc1ccc(C(F)(F)F)cc1)c1cc(Br)cn2ccnc12 | 10.7% | -2.8 | 14.1µM* | ?
O=C(Cc1cccc(C(F)(F)F)c1)N1CCN(c2nnc3ccc(Cl)cn23)CC1 | -11.0% | 4.3 | 25.1µM* | -1.2%
CCOC(=O)[C@@H]1[C@@H](O)C(=O)N(Cc2ccccc2)C12CCN(C(=O)C1CCC1)CC2 | . | 7.5 | . | .
O=C(Cc1ccc(Cl)cc1)N1CCN(c2ccccc2O)CC1 | . | . | i | .
CC(C)(C)c1nc(C(=O)NCc2ccc(F)cc2)n2ccncc12 | -8.4% | -7.7 | 100µM* | 3.9%
O=C(NCC1Cn2cccc2CN1Cc1ccccc1)c1cncc(Br)c1 (configuration not stated) | 31.6% | -9.8 | 28.2µM* | 2.4%
Cc1ccc(-c2noc([C@@H]3Cc4nc[nH]c4CN3CC3CCCCC3)n2)cc1 | -2.8%[87.6 µM] | -13.9 | ? | -17.8%[87.6 µM]
O=C(NCC1CC1)c1nc2c(o1)CCN(Cc1ccc(F)cc1F)CC2 | -23.5%[87.6 µM] | 7.8 | i | -0.4%[87.6 µM]
COC(=O)CNC(=O)c1cc(-c2ccc(Cl)nc2)nc2c1cnn2C | 4.1% | 0.8 | 79.4µM* | -6.0%
CC(C)c1noc(-c2cn(C3CCN(C(=O)c4cccc5[nH]ccc45)C3)nn2)n1 (configuration not stated) | ? | -5.6 | 22.4µM* | 7.6%
C=Cc1ccc(Cn2c(C(=O)O)c(CNCCc3ccccc3)c3ccc(C)cc32)cc1 | ? | -4.2 | ? | 28.2µM*
O=C(c1ccc2[nH]ccc2c1)N1CCC2(CC1)N=C(c1ccc(Br)cc1)NO2 | 20.6% | -4.7 | i | -0.7%
CCc1ccc(NC(=O)CN(c2cc(C)cc(C)c2)S(=O)(=O)c2c(C)[nH]c(=O)[nH]c2=O)cc1 | 8.1% | -14.6 | i[11.5 µM] | -5.9%
CCCc1noc(-c2ccn3c(CNC(=O)Cc4cccc(F)c4)nnc3c2)n1 | -0.2% | 11.3 | 7.08µM* | 11.0%
